Shown are actives, neighbours in structure and some others; about 3.5% of the full set was active somewhere.
TEAD-YAP block = TEAD-YAP interaction inhibition, primary screen, TEAD-YAP interaction inhibitor project, luminescence, HEK-TIYL cells; AID 1259422, 2018; inhibition, % at 9.12 µM; TEAD-Gal4/YAP UAS-luciferase luminescence; actives 1.4% (n = 640,000); in the data active means inhibition above about 32%;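 further: 0% = median of test compound wells and 100% = reference inhibitor wells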
MITF inh = MITF inhibitors, primary screen, biochemical, AlphaScreen, human; AlphaScreen MITF homodimerization, bead proximity signal; inhibition, % at 2.6 µM; actives 0.91% (n = 650,000); AID 1259374, 2018; in the data active means inhibition above about 50%;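 further: 0% = vehicle wells with protein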
FBW7 activator = FBW7 E3 ligase activators, primary screen, biochemical, AlphaScreen, human. AID 1259310, 2017. AlphaScreen FBW7–phospho-cyclin E peptide binding, activator screen. actives 0.13% (n = 650,000). normalized activity (activation), % at 26.1 µM; in the data active means normalized activity above about 1.9%;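 further: purified mutant Fbw7 with reduced substrate affinity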
Target sequence (Q969H0 whole entry, looked up): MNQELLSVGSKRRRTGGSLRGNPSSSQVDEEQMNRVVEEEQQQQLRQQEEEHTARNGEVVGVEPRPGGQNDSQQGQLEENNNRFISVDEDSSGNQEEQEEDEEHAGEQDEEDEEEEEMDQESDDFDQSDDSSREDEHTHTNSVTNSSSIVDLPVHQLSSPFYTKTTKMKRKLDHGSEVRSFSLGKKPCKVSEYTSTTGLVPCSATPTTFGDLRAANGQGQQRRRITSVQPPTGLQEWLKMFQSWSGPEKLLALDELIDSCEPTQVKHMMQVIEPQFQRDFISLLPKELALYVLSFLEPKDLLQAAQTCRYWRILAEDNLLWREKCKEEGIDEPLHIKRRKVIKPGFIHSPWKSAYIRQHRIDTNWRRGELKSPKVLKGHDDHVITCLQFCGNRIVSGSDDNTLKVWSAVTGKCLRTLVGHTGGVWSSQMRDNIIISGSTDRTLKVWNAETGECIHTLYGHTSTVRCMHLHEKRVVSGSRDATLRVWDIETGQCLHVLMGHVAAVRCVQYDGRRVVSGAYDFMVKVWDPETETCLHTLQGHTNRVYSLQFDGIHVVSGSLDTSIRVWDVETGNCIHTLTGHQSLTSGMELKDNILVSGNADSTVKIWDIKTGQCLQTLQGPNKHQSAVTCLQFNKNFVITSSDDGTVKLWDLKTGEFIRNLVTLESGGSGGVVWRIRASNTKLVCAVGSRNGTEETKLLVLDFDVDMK
GPR151 ag = activators of human GPR151, primary screen, cell-based, PathHunter beta-arrestin, luminescence. activation, % at 11.2 µM. G-protein coupled receptor 151 (Homo sapiens), Q8TDV0. PathHunter beta-arrestin GPR151 cells. actives 1% (n = 650,000); in the data active means activation above about 4.9%;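 further: 0% = median of compound wells and 100% = cells with positive control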
GPR151 confirm = GPR151 activators, triplicate retest, confirmation, cell-based, PathHunter beta-arrestin, luminescence; shares compounds with GPR151 ag; GPR151 PathHunter beta-arrestin cells, 90 min; % of EA-reagent control over plate median; activation, % at 11.2 µM; 6,700 tested, under 10 active; AID 1508609, 2020;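 active means mean percent activation across replicates above the confirmation screen cutoff of 4.91%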
GPR119 ag = GPR119 activators in beta-arrestin cells, counter-screen for GPR151 activator project, cell-based, PathHunter beta-arrestin, luminescence, triplicate; actives 0.3% (n = 6,700); shares compounds with GPR151 ag; activation, % at 11.2 µM; 90 min; 0 = compound-well median, 100 = enzyme-acceptor control;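 active means mean percent activation in the counterscreen above 29.09%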;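 further: counterscreen on off-target GPR119 to flag nonselective hits from the GPR151 activator screen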
* = called active by the depositor; / = no result given; ! = not confirmed by another sample.

SMILES	TEAD-YAP block	MITF inh	FBW7 activator	GPR151 ag	GPR151 confirm	GPR119 ag
COc1cc(Br)cc(CN2CCN(C=O)CC2)c1O	4	-18	0	7.3*	1	2
CC(Oc1ccc2c3c(c(=O)oc2c1)CCCC3)C(=O)O (configuration not stated)	7	-1	0	0	/	/
O=C(Nc1ccc(F)cc1F)C(=O)N1CCCCC1	-33	-10	0	7.1*	1	3
NC(=O)c1c(NC(=O)/C=C/c2ccc([N+](=O)[O-])cc2)sc2c1CCCCC2	4	-7	0	2	/	/
O=C1COc2ccc(C(=O)O)cc2N1	7	9	0	0	/	/
C/C(=N/NC(=O)c1cc(-c2cccs2)[nH]n1)c1cccc(O)c1	0	2	0	0	/	/
COc1ccc(NC(=O)COc2ccc(C)cc2C)c(OC)c1	3	10	0	7.9*	0	9
Cc1ccc(CN2C(=O)CSc3ccc(NC(=O)Nc4nc(C)cc(C)n4)cc32)cc1	-15	3	0	7.4*	0	-1
COc1ccc(OC(=O)c2cccc(Br)c2)cc1	-4	19	0	1	/	/
Cc1cc(OCCCN2CCNCC2)cc(C(C)C)c1	-4	38	0	-1	/	/
O=C(Nc1cccc(NCc2ccc3c(c2)OCO3)c1)c1ccccc1Cl	10	4	0	0	/	/
O=C(Nc1nc(-c2cc3ccccc3oc2=O)cs1)c1ccc(S(=O)(=O)N2CCc3ccccc32)cc1	-19	-5	0	5.0*	0	4
COc1ccc(CNC(=O)CSc2nc3cc(OC)c(OC)cc3cc2C#N)cc1	-18	-6	0	1	/	/
COCCNS(=O)(=O)c1ccc(Cl)c(C(F)(F)F)c1	5	3	0	8.8*	1	7
CCSc1nc2sccn2c(=O)c1C(=O)NCc1ccco1	8	17	0	0	/	/
O=C(NCCN1CCn2cc(OCc3ccc(F)cc3)c(=O)cc2C1=O)C1CC1	0	5	0	6.7*	1	-11
O=C(COc1ccc(Br)cc1)N(c1ccccc1)C1C=CS(=O)(=O)C1 (configuration not stated)	13	2	0	6.3*	0	-1
COc1ccc(Br)cc1/C=N/NC(=O)CSc1ccccn1	1	10	1	7.0*	0	-13
COc1cccc(/C=N/NC(=O)C(=O)NCC(C)C)c1O	-6	23	-1	30*	-1	-15
CN(C)CCOc1cc(-c2cn[nH]c2)cc2sc(C3COc4ccccc4C3)nc12 (configuration not stated)	4	24	0	-1	/	/
C(=N\Nc1ccccc1)/c1ccc2c(c1)OCCO2	-11	6	0	5.3*	-1	-3
COc1ccccc1NCC(=O)N/N=C/c1cc(Br)ccc1O	24	15	0	9.8*	0	-18
c1cc(Nc2ccc3c(c2)OCO3)nc(Nc2ccc(N3CCOCC3)cc2)n1	71*	2	0	5.1*	1	27
COc1ccc(-c2noc(N3CCC(C(=O)NC(C)CCc4ccccc4)CC3)n2)cc1 (configuration not stated)	-11	-13	0	5.1*	-1	-8
CCOC(=O)c1c2n(c3cc(Br)c(OC)cc13)CCN(c1cccc(Cl)c1)C2	-9	14	0	0	/	/
SMILES	TEAD-YAP block	MITF inh	FBW7 activator	GPR151 ag	GPR151 confirm	GPR119 ag
CCOC(=O)c1ccc(NC(=O)C(C)N(c2ccc(C)c(C)c2)S(C)(=O)=O)cc1 (configuration not stated)	-8	-3	0	5.1*	0	13
CCc1cc2cccc(C)c2nc1SCC(=O)NNC(C)=O	-2	3	0	0	/	/
O=C(NCc1ccco1)c1cc([N+](=O)[O-])ccc1N1CCCCC1	9	14	0	3	/	/
CC(Oc1ccccc1)C(=O)Nc1ccc(F)cc1F (configuration not stated)	7	-14	0	5.3*	-1	-3
CNC(=O)CC1C(=O)N(c2cccc(C(F)(F)F)c2)C(=S)N1CCc1ccc(OC)c(OC)c1 (configuration not stated)	-9	1	0	8.6*	0	9
CCCSc1nnc(NC(=O)c2cccc(OC)c2)s1	-4	17	0	-2	/	/
CSc1nc(N)nc(SCC(=O)Nc2ccc(Cl)cc2)c1C#N	3	-7	0	11*	0	0
COc1ccc(N2CCN(C(=O)CSc3ccc(Cl)cc3)CC2)c([N+](=O)[O-])c1	6	9	0	0	/	/
Cc1cc(-c2nc3cc(Cl)ccc3c(=O)o2)ccc1[N+](=O)[O-]	-4	-4	0	6.3*	0	3
COc1cc(NC(=S)N2CCN(c3ccccn3)CC2)cc(OC)c1	-6	-2	0	11*	0	2
O=C(Cc1nc2scc(-c3ccccc3)c2c(=O)[nH]1)N1CCCC1	-2	6	0	0	/	/
Cc1ccc(CNc2nc(CN(C)C3CCOC3)nc3ccccc23)cc1 (configuration not stated)	11	10	0	-1	/	/
CC1CCCCN1c1ncccc1C(=O)NC1CCCC1 (configuration not stated)	-4	30	0	6.4*	1	4
CC(C)CNc1nnnc2c1cnn2-c1ccccc1	-39	-3	0	9.6*	1	4
COc1ccc(NS(=O)(=O)c2cc3c(cc2C)N(C)CCO3)c(OC)c1	7	12	0	7.3*	1	2
O=S(=O)(N/N=C/c1cccc(Cl)c1)c1ccc(Cl)cc1	-9	15	0	5.2*	-2	-6
Clc1cccc(OCCN2CCNCC2)c1	3	49	1	-2	/	/
